# Hit rate of the full screen: of about 1,100 compounds, about 860 (78%) were called active. Not shown: some 19% with an inconclusive outcome. The call rests on the fitted dose curve; in most records, active means well fitted activation curve with a large enough effect; inconclusive means small, poorly fitted or top-dose-only effect; inactive means flat fitted curve, though single readings scatter. So high a share suggests a set chosen from earlier hits. The list shows a part of the results.
# Assay: qHTS of Nrf2 Activators: Hit Validation in Primary Assay; further: nearly all actives have a fitted effect of over 70% in size
# Details: Nrf2/ARE reporter cell assay; Potency: activation; series mostly up to 46.1 µM
# Outline: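 Luminescence from Steady-Glo lysis reagent, read after 30 min, reported ARE-luciferase activity in AREc32_fluc stable cells. Compounds were tested at several concentrations, incubated 24 h at 37 °C with 5% CO2 following overnight seeding.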
# Potency means the concentration at half of the fitted maximal effect.
row,Structure (SMILES),Potency
1,O=C1C(=Cc2ccccc2[N+](=O)[O-])Cc2ccccc21,4.61 µM (active)
2,O=C(CSc1nc2ccccc2s1)N/N=C/c1ccco1,8.2 µM (active)
3,O=C(Nc1nc(-c2ccncc2)cs1)c1ccco1,4.11 µM (active)
4,CCOc1cc2ccccc2cc1C(=O)Nc1ccccn1,3.66 µM (active)
5,CCn1c(=NC(=O)c2ccco2)sc2cccc(F)c21,1.3 µM (active)
6,c1ccc(Cc2c(-c3ccco3)nc3c4ccccc4ccn23)cc1,9.2 µM (active)
7,Cc1cc(NC(=O)CC(C)(C)C)nc2c1c(=O)oc1ccccc12,3.66 µM (active)
8,O=C(Nc1cccn2ncnc12)c1cccc(C(F)(F)F)c1,18.4 µM (active)
9,Cc1ccc(S(=O)(=O)c2cc3ccccc3oc2=O)cc1,8.2 µM (active)
10,O=S(=O)(c1ccc(F)cc1)c1snnc1-c1ccccc1,18.4 µM (active)
11,COc1ccccc1Cc1c(-c2ccco2)nc2ccc(Cl)cn12,16.4 µM (active)
12,CC(C)OC(=O)c1cn(-c2ccccc2)nc1-c1ccco1,6.51 µM (active)
13,O=c1c2cc3c(=O)n(-c4ccccc4O)c(=O)c3cc2c(=O)n1-c1ccccc1O,inactive
14,O=[N+]([O-])c1ccccc1/C=C/C=N/n1c(-c2ccco2)n[nH]c1=S,11.6 µM (active)
15,NC(=O)c1c(NC(=O)c2ccco2)sc2c1CCC2,2.59 µM (active)
16,O=c1c2ccccc2oc2ccc(-c3ccc4cc[nH]c4c3)cc12,3.66 µM (active)
17,CNS(=O)(=O)c1ccc2nc(NC(=O)/C=C/c3ccco3)sc2c1,1.84 µM (active)
18,Clc1nc(-c2ccccc2)cc(-c2ccccc2)n1,4.11 µM (active)
19,COc1ccccc1-c1nnc(NC(C)=O)s1,20.6 µM (active)
20,O=C1CSC(=S)N1Cc1cccnc1,10.3 µM (active)
21,COc1ccc(OC)c(/C=C2\SC(=S)N(Cc3cccnc3)C2=O)c1,5.17 µM (active)

row,Structure (SMILES),Potency
1,O=C(Nc1nc2c(ccc3ccccc32)s1)c1ccco1,1.16 µM (active)
2,COc1ncccc1-c1cc2nc(NCCNC(C)=O)n(C)c(=O)c2s1,2.59 µM (active)
3,CCCC(=O)Nc1sc(C)c(C)c1C#N,14.6 µM (active)
4,Cc1c(Cl)cccc1N=c1c([N+](=O)[O-])nn(-c2ccccc2)n1O,2.31 µM (active)
5,CN1c2ccsc2/C(=N/Nc2ccccc2)CS1(=O)=O,2.31 µM (active)
6,O=C(NC(=S)Nc1ccc(Br)cn1)c1cccs1,2.91 µM (active)
7,Cn1ccsc1=NC(=O)c1ccc([N+](=O)[O-])o1,5.17 µM (active)
8,N/C(=N\OC(=O)c1cccc2ccccc12)c1ccc(Br)cc1,9.2 µM (active)
9,O=C(/C=C/c1ccc2c(c1)OCO2)c1ccc(O)cc1O,14.6 µM (active)
10,Cn1c(SCC(=O)N/N=C/C=C\c2ccccc2[N+](=O)[O-])nc2ccccc21,0.366 µM (active)
11,Oc1c(-c2cc(-c3ccco3)[nH]n2)ccc2ccccc12,2.31 µM (active)
12,O=C1N/C(=C\c2ccsc2)C(=O)N1Cc1ccc(F)cc1,1.64 µM (active)
13,Cc1ccc(S(=O)(=O)CCSC(=N)N)cc1,18.4 µM (active)
14,Nc1nc(-c2ccccc2)cc(-c2ccccc2O)n1,4.11 µM (active)
15,O=C(O)CCCCCN1C(=O)/C(=C\c2ccncc2)SC1=S,2.91 µM (active)
16,Cc1ccc(NC(=O)CC2S/C(=N/N=C/c3ccco3)NC2=O)cc1Cl (stereo not drawn),1.03 µM (active)
17,Cc1cc(C)c2oc(-c3ccc(C)c(NC(=O)/C=C/c4ccco4)c3)nc2c1,2.91 µM (active)
18,O=C(N/N=C/C=C/c1ccco1)c1cccc([N+](=O)[O-])c1,0.366 µM (active)
19,CN1CCN(CCCNC(=O)c2cc3c(=O)n(C)c4ccccc4c3s2)CC1,8.2 µM (active)
20,O=C(NC(=S)Nc1cnc2ccccc2c1)c1ccccc1,2.59 µM (active)
21,[O-][n+]1onc2c3cc(-c4ccccc4)nnc3ccc21,8.2 µM (active)

row,Structure (SMILES),Potency
1,CC(=O)Nc1nc2cccc([N+](=O)[O-])c2s1,1.84 µM (active)
2,O=C(Nc1cccc2nsnc12)c1cccs1,2.91 µM (active)
3,Cc1cc(-c2cccs2)nc(-n2cccc2)n1,5.17 µM (active)
4,O=C(CC1S/C(=N/N=C/c2ccco2)NC1=O)Nc1ccccc1 (stereo not drawn),1.84 µM (active)
5,C/C(=N\NC(=O)c1c[nH]c2ccccc12)c1ccco1,3.66 µM (active)
6,COc1ccccc1NC(=O)c1cc(Cl)nc2ccccc12,5.17 µM (active)
7,CC(=O)c1sc2nc(-c3cccs3)cc(C(F)(F)F)c2c1N,2.59 µM (active)
8,O=c1oc2ccccc2cc1-c1nc(-c2cccs2)cs1,3.66 µM (active)
9,O=C(Nc1ncc2c(n1)CC(c1ccco1)CC2=O)c1ccc(Cl)cc1 (stereo not drawn),9.2 µM (active)
10,Fc1cccc2sc(Nc3nc4ccccc4s3)nc12,2.31 µM (active)
11,COc1ccc(-c2cc3ccccc3c(=O)o2)cc1,4.61 µM (active)
12,COCCNc1ccc(-c2nc(-c3ccco3)no2)cc1[N+](=O)[O-],1.46 µM (active)
13,O=C1C(Cl)=C(N2CCN(c3ccccc3[N+](=O)[O-])CC2)C(=O)c2ccccc21,3.66 µM (active)
14,C(=N/n1c2ccccc2c2ccccc21)/c1ccco1,2.31 µM (active)
15,C[C@H]1CCC[C@]2(C)C[C@H]3OC(=O)C(CN4CCCCCC4)[C@H]3C=C12 (stereo partly drawn),5.8 µM (active)
16,C=CCn1c(=NC(=O)c2cc(Cl)sc2Cl)sc2cc(S(N)(=O)=O)ccc21,2.31 µM (active)
17,Cc1c(=O)n(OCc2ccccc2)c2ccccc2[n+]1[O-],3.26 µM (active)
18,COc1ccc([N+](=O)[O-])cc1NC(=O)c1ccco1,5.17 µM (active)
19,Cc1cc(C)n(-c2nc3ccccc3c(=O)n2OCc2ccc(F)cc2)n1,1.84 µM (active)
20,Cc1nc(NC(=O)/C=C/c2ccccc2)n[nH]1,3.66 µM (active)
21,CC(=O)Nc1cc(-c2ccsc2)cn2c(-c3ccc(F)cc3)cnc12,5.17 µM (active)

# From PubChem BioAssay AID651593 (National Center for Advancing Translational Sciences (NCATS), 2012)
